Results published in publication PMC11006913.
Substitutions are numbered along the chain they refer to.

Experiments:
Assay in all cases: PBM; 200 nM protein, PBS
Conditions in all cases: dsDNA, one strand shown
[1] = molecular target: NKX2-5 (Homo sapiens, UniProt P52952 125-210, R139K)
[2] = molecular target: T1, NKX2-4 (Homo sapiens, UniProt Q9H2Z4 175-261, P217L)
T1 sequence: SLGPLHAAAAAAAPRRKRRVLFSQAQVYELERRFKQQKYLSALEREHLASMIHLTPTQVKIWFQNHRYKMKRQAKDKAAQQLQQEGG

[3] = molecular target: T2, NKX2-4 (Homo sapiens, UniProt Q9H2Z4 175-261, T231S)
T2 sequence: T1 sequence with L43P, T57S

[4] = molecular target: T3, NKX2-4 (Homo sapiens, UniProt Q9H2Z4 175-261)
T3 sequence: T1 sequence with L43P

[5] = molecular target: T4, NKX2-4 (Homo sapiens, UniProt Q9H2Z4 175-261, R246Q)
T4 sequence: T1 sequence with L43P, R72Q

[6] = molecular target: NKX2-5 (Homo sapiens, UniProt P52952 125-210)
[7] = molecular target: T5, NKX2-6 (Homo sapiens, UniProt A6NCS4 118-204, R150C)
T5 sequence: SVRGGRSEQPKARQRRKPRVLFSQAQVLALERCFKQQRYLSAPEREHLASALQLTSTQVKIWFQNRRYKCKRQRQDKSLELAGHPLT

[8] = molecular target: T6, NKX2-6 (Homo sapiens, UniProt A6NCS4 118-204)
T6 sequence: T5 sequence with C33R

[9] = molecular target: T7, NKX2-6 (Homo sapiens, UniProt A6NCS4 118-204, F151L)
T7 sequence: T5 sequence with C33R, F34L

[10] = molecular target: T8, VENTX (Homo sapiens, UniProt O95231 78-163, R121Q)
T8 sequence: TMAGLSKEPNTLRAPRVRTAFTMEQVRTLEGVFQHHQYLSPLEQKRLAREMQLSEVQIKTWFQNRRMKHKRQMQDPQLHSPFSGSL

[11] = molecular target: T9, VENTX (Homo sapiens, UniProt O95231 78-163)
T9 sequence: T8 sequence with Q44R

[12] = molecular target: T10, VENTX (Homo sapiens, UniProt O95231 78-163, Y115F)
T10 sequence: T8 sequence with Y38F, Q44R

[13] = molecular target: ALX1 (Homo sapiens, UniProt Q15699 118-204, L144V)
[14] = molecular target: ALX1 (Homo sapiens, UniProt Q15699 118-204, L144R)
[15] = molecular target: ALX1 (Homo sapiens, UniProt Q15699 118-204)
ALX1 (Homo sapiens, UniProt Q15699 118-204), sequence (Q15699 118-204): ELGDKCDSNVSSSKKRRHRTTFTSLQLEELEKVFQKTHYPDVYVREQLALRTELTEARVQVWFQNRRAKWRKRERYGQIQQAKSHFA

NKX2-5 (Homo sapiens, UniProt P52952 125-210), sequence (P52952 125-210): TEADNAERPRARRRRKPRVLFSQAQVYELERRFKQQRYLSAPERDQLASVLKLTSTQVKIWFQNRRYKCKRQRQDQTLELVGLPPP
NKX2-5 (Homo sapiens, UniProt P52952 125-210, R139K), sequence (P52952 125-210 R139K): as the sequence (P52952 125-210) above, with R15K counted along it
ALX1 (Homo sapiens, UniProt Q15699 118-204, L144R), sequence (Q15699 118-204 L144R): as the sequence (Q15699 118-204) above, with L27R counted along it
ALX1 (Homo sapiens, UniProt Q15699 118-204, L144V), sequence (Q15699 118-204 L144V): as the sequence (Q15699 118-204) above, with L27V counted along it

Sequence: CGTGCGGC
- binding signal [1]: 8.72 upbm affinity estimate (log intensity, higher = more binding, comparable within an allelic series)
- binding signal [2]: 9.48 upbm affinity estimate (log intensity, higher = more binding, comparable within an allelic series)
- binding signal [3]: 9.35 upbm affinity estimate (log intensity, higher = more binding, comparable within an allelic series)
- binding signal [4]: 9.44 upbm affinity estimate (log intensity, higher = more binding, comparable within an allelic series)
- binding signal [5]: 9.47 upbm affinity estimate (log intensity, higher = more binding, comparable within an allelic series)
- binding signal [6]: 8.8 upbm affinity estimate (log intensity, higher = more binding, comparable within an allelic series)

Sequence: GCACTTGA
- binding signal [1]: 13.2 upbm affinity estimate (log intensity, higher = more binding, comparable within an allelic series)
- binding signal [2]: 12.8 upbm affinity estimate (log intensity, higher = more binding, comparable within an allelic series)
- binding signal [3]: 13.2 upbm affinity estimate (log intensity, higher = more binding, comparable within an allelic series)
- binding signal [4]: 12.6 upbm affinity estimate (log intensity, higher = more binding, comparable within an allelic series)
- binding signal [7]: 12.1 upbm affinity estimate (log intensity, higher = more binding, comparable within an allelic series)
- binding signal [8]: 13.9 upbm affinity estimate (log intensity, higher = more binding, comparable within an allelic series)
- binding signal [5]: 13.4 upbm affinity estimate (log intensity, higher = more binding, comparable within an allelic series)
- binding signal [9]: 11.4 upbm affinity estimate (log intensity, higher = more binding, comparable within an allelic series)
- binding signal [6]: 13.1 upbm affinity estimate (log intensity, higher = more binding, comparable within an allelic series)

Sequence: CCGGTGGC
- binding signal [1]: 8.61 upbm affinity estimate (log intensity, higher = more binding, comparable within an allelic series)
- binding signal [10]: 7.92 upbm affinity estimate (log intensity, higher = more binding, comparable within an allelic series)
- binding signal [11]: 8.15 upbm affinity estimate (log intensity, higher = more binding, comparable within an allelic series)
- binding signal [12]: 8 upbm affinity estimate (log intensity, higher = more binding, comparable within an allelic series)
- binding signal [13]: 6.52 upbm affinity estimate (log intensity, higher = more binding, comparable within an allelic series)
- binding signal [14]: 6.41 upbm affinity estimate (log intensity, higher = more binding, comparable within an allelic series)
- binding signal [15]: 6.47 upbm affinity estimate (log intensity, higher = more binding, comparable within an allelic series)
- binding signal [6]: 8.93 upbm affinity estimate (log intensity, higher = more binding, comparable within an allelic series)

Sequence: GTCAAGTA
- binding signal [1]: 12.3 upbm affinity estimate (log intensity, higher = more binding, comparable within an allelic series)
- binding signal [2]: 12.5 upbm affinity estimate (log intensity, higher = more binding, comparable within an allelic series)
- binding signal [3]: 12.8 upbm affinity estimate (log intensity, higher = more binding, comparable within an allelic series)
- binding signal [4]: 12.3 upbm affinity estimate (log intensity, higher = more binding, comparable within an allelic series)
- binding signal [8]: 13.4 upbm affinity estimate (log intensity, higher = more binding, comparable within an allelic series)
- binding signal [5]: 13 upbm affinity estimate (log intensity, higher = more binding, comparable within an allelic series)
- binding signal [9]: 10.5 upbm affinity estimate (log intensity, higher = more binding, comparable within an allelic series)
- binding signal [6]: 12.2 upbm affinity estimate (log intensity, higher = more binding, comparable within an allelic series)

Sequence: ACACTTGA
- binding signal [1]: 13 upbm affinity estimate (log intensity, higher = more binding, comparable within an allelic series)
- binding signal [2]: 12.7 upbm affinity estimate (log intensity, higher = more binding, comparable within an allelic series)
- binding signal [3]: 13.2 upbm affinity estimate (log intensity, higher = more binding, comparable within an allelic series)
- binding signal [4]: 12.6 upbm affinity estimate (log intensity, higher = more binding, comparable within an allelic series)
- binding signal [7]: 12 upbm affinity estimate (log intensity, higher = more binding, comparable within an allelic series)
- binding signal [8]: 13.9 upbm affinity estimate (log intensity, higher = more binding, comparable within an allelic series)
- binding signal [5]: 13.4 upbm affinity estimate (log intensity, higher = more binding, comparable within an allelic series)
- binding signal [9]: 11.4 upbm affinity estimate (log intensity, higher = more binding, comparable within an allelic series)
- binding signal [6]: 12.9 upbm affinity estimate (log intensity, higher = more binding, comparable within an allelic series)

Sequence: CCAGCCAG
- binding signal [1]: 8.68 upbm affinity estimate (log intensity, higher = more binding, comparable within an allelic series)
- binding signal [6]: 8.64 upbm affinity estimate (log intensity, higher = more binding, comparable within an allelic series)

Sequence: CCACTCGA
- binding signal [1]: 12.5 upbm affinity estimate (log intensity, higher = more binding, comparable within an allelic series)
- binding signal [2]: 12.6 upbm affinity estimate (log intensity, higher = more binding, comparable within an allelic series)
- binding signal [3]: 13.1 upbm affinity estimate (log intensity, higher = more binding, comparable within an allelic series)
- binding signal [4]: 12.4 upbm affinity estimate (log intensity, higher = more binding, comparable within an allelic series)
- binding signal [7]: 11.6 upbm affinity estimate (log intensity, higher = more binding, comparable within an allelic series)
- binding signal [5]: 13.1 upbm affinity estimate (log intensity, higher = more binding, comparable within an allelic series)
- binding signal [6]: 12.2 upbm affinity estimate (log intensity, higher = more binding, comparable within an allelic series)

Sequence: CTCTTAAG
- binding signal [1]: 12.3 upbm affinity estimate (log intensity, higher = more binding, comparable within an allelic series)
- binding signal [2]: 12.5 upbm affinity estimate (log intensity, higher = more binding, comparable within an allelic series)
- binding signal [3]: 12.7 upbm affinity estimate (log intensity, higher = more binding, comparable within an allelic series)
- binding signal [4]: 12.3 upbm affinity estimate (log intensity, higher = more binding, comparable within an allelic series)
- binding signal [8]: 13.5 upbm affinity estimate (log intensity, higher = more binding, comparable within an allelic series)
- binding signal [5]: 12.9 upbm affinity estimate (log intensity, higher = more binding, comparable within an allelic series)
- binding signal [9]: 10.6 upbm affinity estimate (log intensity, higher = more binding, comparable within an allelic series)
- binding signal [6]: 12.3 upbm affinity estimate (log intensity, higher = more binding, comparable within an allelic series)

Sequence: CCTGGGCC
- binding signal [1]: 8.72 upbm affinity estimate (log intensity, higher = more binding, comparable within an allelic series)
- binding signal [10]: 7.97 upbm affinity estimate (log intensity, higher = more binding, comparable within an allelic series)
- binding signal [11]: 8.01 upbm affinity estimate (log intensity, higher = more binding, comparable within an allelic series)
- binding signal [12]: 7.99 upbm affinity estimate (log intensity, higher = more binding, comparable within an allelic series)
- binding signal [6]: 8.87 upbm affinity estimate (log intensity, higher = more binding, comparable within an allelic series)
